From PubChem
Shown are actives, neighbours in structure and some others; about 12% of the full set was active somewhere.
JMJD2A Tudor – inhibitors of human JMJD2A Tudor domain; AlphaScreen JMJD2A-Tudor / H3K4me3 peptide binding; AID 504339; Potency, µM (series often up to 114 µM), most hits filed as inhibitors; 390,000 compounds, 4.4% hits; also: nearly all actives have a fitted effect of over 50% in size
G9a inh – G9a (human) methyltransferase inhibition; Q96KQ7; G9a H3K9 monomethylation, AlphaScreen, 2 h; Potency, µM (highest dose often 102 µM), hits mostly inhibitors; 350,000 compounds, 8.8% hits; AID 504332; also: nearly all actives have a fitted effect of over 75% in size
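Compounds were preincubated with 20 nM G9a for 15 min, after which biotinylated H3K9 peptide (500 nM) and SAM (20 uM) started a 2 h room-temperature reaction. Monomethylated product was quantified by antibody-based AlphaScreen chemiluminescence.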
HP1b binding inh – inhibitors of HP1-beta chromodomain binding to methylated histone tails. P83916. AlphaScreen HP1-beta / biotin-H3K9me3 peptide binding. Potency, µM (highest dose often 114 µM), actives largely listed as inhibitors. 390,000 compounds, 0.56% hits. AID 540317; also: nearly all actives have a fitted effect of over 70% in size
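HP1-beta protein (50 nM final) preincubated 30 min at room temperature with biotinylated H3(1-18)K9me3 peptide (50 nM) in PBS pH 7.4, 0.01% Tween-20, then compound added for 30 min. AlphaScreen streptavidin donor/nickel chelate acceptor beads (10 ug/mL final), 30 min dark, luminescence read.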
Sfp PPTase inh – blocks B. subtilis Sfp PPTase activity; Q9F4F7; Biochemical Sfp PPTase activity, qHTS; Potency, µM, hits mostly inhibitors; 310,000 compounds, 3.5% hits;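 also: the enzyme is Sfp with the accession as filed and its product quenches rhodamine fluorescence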
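Sfp 15 nM + cpd, 15 min RT; start w/ rhodamine-CoA 5 uM, BHQ-2-YbbR 12.5 uM (final); 50 mM Hepes pH 7.6, 10 mM MgCl2, 0.01% NP-40, 0.01% BSA; read 525/598 nm at 0 and 30 min.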
BAZ2B inh – inhibitors of human BAZ2B bromodomain; AlphaScreen BAZ2B-H3K14Ac peptide displacement; 360,000 compounds, 4.4% hits; Q9UIF8; AID 504333; Potency, µM (titrated, usually from 114 µM), actives largely listed as inhibitors; also: nearly all actives have a fitted effect of over 60% in size
Target sequence (Q9UIF8 whole entry, looked up): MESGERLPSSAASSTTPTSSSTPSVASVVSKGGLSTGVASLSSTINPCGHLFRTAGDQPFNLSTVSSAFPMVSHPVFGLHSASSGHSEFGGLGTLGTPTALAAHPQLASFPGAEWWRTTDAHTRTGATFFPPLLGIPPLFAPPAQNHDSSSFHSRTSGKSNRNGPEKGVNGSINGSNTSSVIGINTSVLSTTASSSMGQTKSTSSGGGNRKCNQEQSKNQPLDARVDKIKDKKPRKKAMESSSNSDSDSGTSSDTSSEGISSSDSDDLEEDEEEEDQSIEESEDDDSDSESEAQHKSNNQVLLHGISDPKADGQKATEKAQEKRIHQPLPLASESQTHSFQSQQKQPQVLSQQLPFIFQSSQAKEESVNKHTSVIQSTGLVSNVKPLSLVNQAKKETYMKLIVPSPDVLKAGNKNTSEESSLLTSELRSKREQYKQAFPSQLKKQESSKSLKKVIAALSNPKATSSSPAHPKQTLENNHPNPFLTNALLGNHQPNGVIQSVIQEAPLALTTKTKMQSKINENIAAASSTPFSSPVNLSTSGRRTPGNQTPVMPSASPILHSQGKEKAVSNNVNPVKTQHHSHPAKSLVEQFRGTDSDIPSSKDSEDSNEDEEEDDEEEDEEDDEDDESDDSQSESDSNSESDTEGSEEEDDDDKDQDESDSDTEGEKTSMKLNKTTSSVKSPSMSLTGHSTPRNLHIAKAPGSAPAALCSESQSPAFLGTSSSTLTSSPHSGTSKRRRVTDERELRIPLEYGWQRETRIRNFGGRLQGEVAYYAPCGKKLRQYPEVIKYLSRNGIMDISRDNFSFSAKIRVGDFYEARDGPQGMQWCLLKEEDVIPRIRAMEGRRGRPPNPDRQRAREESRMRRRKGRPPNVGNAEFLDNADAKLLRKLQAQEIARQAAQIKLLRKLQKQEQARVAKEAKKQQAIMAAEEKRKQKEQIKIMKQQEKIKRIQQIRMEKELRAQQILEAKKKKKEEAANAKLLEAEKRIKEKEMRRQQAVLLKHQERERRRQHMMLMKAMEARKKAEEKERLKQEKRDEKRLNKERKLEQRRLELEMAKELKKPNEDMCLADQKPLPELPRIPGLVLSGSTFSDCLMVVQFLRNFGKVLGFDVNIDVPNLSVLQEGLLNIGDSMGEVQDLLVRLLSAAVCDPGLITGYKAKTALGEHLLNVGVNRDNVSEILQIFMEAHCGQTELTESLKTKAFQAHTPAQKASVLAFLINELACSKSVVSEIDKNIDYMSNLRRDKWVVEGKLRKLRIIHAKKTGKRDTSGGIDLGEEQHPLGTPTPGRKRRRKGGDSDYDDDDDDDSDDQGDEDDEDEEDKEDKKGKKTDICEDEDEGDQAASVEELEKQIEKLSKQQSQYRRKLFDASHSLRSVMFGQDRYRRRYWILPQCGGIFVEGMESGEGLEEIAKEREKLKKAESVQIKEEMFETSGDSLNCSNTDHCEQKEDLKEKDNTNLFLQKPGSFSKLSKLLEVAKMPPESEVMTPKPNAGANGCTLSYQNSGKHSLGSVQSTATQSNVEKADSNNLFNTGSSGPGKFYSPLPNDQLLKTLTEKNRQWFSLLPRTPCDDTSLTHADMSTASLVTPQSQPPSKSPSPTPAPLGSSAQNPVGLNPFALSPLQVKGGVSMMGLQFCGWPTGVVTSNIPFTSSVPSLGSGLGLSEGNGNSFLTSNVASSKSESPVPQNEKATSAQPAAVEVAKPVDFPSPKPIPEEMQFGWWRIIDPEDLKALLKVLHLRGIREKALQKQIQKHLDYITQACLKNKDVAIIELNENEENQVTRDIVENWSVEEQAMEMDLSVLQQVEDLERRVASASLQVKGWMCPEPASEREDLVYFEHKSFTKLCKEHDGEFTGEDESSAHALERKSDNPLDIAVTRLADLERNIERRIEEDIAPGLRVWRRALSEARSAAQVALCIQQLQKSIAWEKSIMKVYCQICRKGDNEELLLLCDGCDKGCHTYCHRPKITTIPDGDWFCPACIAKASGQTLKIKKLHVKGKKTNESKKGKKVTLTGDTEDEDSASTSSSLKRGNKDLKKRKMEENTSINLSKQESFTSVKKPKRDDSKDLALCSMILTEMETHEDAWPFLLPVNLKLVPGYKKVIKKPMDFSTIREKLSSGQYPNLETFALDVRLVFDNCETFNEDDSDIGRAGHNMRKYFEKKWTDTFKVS
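Compounds, titrated to a top concentration of 110 uM, were incubated 30 min at room temperature with preformed BAZ2B/acetyl-K14 H3 peptide complex (50 nM each). Proximity signal was measured by AlphaScreen after 20 min with beads.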
L3MBTL1 inh – L3MBTL1 (human) inhibition. Potency, µM (doses to about 57.1 µM), usual class: inhibitors. 230,000 compounds, 0.66% hits. AlphaScreen L3MBTL1–H3K9me1 peptide binding. Q9Y468; also: nearly all actives have a fitted effect of over 60% in size
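L3MBTL1 50 nM + b-AHA-H3(1-15)K9me1 75 nM, 30 min RT; compound added, 30 min RT; streptavidin donor/Ni-chelate acceptor beads 10 ug/mL each final, 30 min RT dark; AlphaScreen read.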
Hits are given with their value; n = inactive; u = inconclusive; x = no result shown; [ ] = remark or other dose. Calls follow the shape of the dose curve; as a rule, active = well fitted curve in the direction sought with a large enough effect; inconclusive = small, poorly fitted or top-dose-only effect, or another doubt; inactive = no such curve, though single readings can be large; an effect the other way counts as inactive or inconclusive.

SMILES	JMJD2A Tudor	G9a inh	HP1b binding inh	Sfp PPTase inh	BAZ2B inh	L3MBTL1 inh
Cc1cc(/C=N/n2cnnc2)c(C)n1-c1ccc(OCc2ccc(Cl)cc2)cc1	45µM	40µM	u	45µM	79µM	x
CC1=C(C(=O)OCc2ccccc2)C(c2ccc(C(C)(C)C)cc2)NC(=O)N1CCCCCC(=O)O (stereo unspecified)	n	45µM	n	n	50µM	n
Cn1c(CNc2ccc(O)cc2)nc2ccccc21	n	u	n	79µM	u	x
CCOc1ccc(-n2c(Cc3cc(=O)[nH]c(=O)[nH]3)nnc2SCc2cccnc2)cc1	x	56.2µM	x	n	n	n
CCn1ccnc1C(O)c1ccc(N(C)C)cc1 (stereo unspecified)	u	32µM	n	n	u	n
N#Cc1c(/N=C/c2cccs2)sc2c1CCCCC2	40µM	14µM	u	n	8.9µM	n[11.4 µM]
CCC(C)CC(C)CC(C)C(=O)/C=C(/O)C(C)CC(C)C/C=C/C(C)C(O)C(C)C(O)CC1CCC(C)(C)O1 (stereo unspecified)	x	x	x	n	x	x
CC(=O)Nc1ccc(S(=O)(=O)NCCC(=O)NCCOc2ccccc2)cc1	n	n[2.33 µM]	n	x	n	n
Cc1cccc(N2CCN(S(=O)(=O)c3cc(C(=O)Nc4ccc(Oc5ccccc5)cc4)ccc3F)CC2)c1C	n	n	n	x	n	x
CC1CC(C)CN(C(=O)CSc2nnc(-c3ccc(F)cc3)o2)C1 (stereo unspecified)	n	71µM	n	n	n	x
O=C(NCCc1c[nH]c2ccccc12)c1ccc([N+](=O)[O-])cc1	n	n	n	n	n	n
O=C1CCCC2=C1C1(CCCCC1)N=C(Nc1nc3ccccc3o1)N2	u	n	n	n	n	n
COc1ccc(Nc2nc3ccccc3nc2NS(=O)(=O)c2ccc(NC(C)=O)cc2)cc1	n	n	n	n	n	n
Cc1cnc(C(=O)NC2CCSc3ccccc32)cn1 (stereo unspecified)	n	44.7µM	n	n	n	x
Cc1cc2cc(CNC(=S)Nc3ccc(OC(F)(F)F)cc3)ccc2n1C	u	n	n	n	n	n
COc1cccc(CNC(=O)Cn2ccc3cc(S(=O)(=O)N4CCCCCC4)ccc32)c1OC	n	n	n	n	u	x
CCOc1ccc(CCNC(=O)Cn2nnc(-c3ccc(OC)c(OC)c3)n2)cc1OCC	n	n	n	x	n	x
CC(C)C(NC(=O)c1ccc(Cl)cc1)C(=O)NC1=NCCS1 (stereo unspecified)	n	u	n	n	n	x
COc1ccc(CCNc2ncnc3c2c(-c2ccccc2)cn3-c2cccc(Cl)c2)cc1OC	n	n	n	x	n	x
N#Cc1c([N+](=O)[O-])cc([N+](=O)[O-])cc1S(=O)(=O)Cc1ccccc1	79µM	u	n	x	u	n
Cc1ccc2c(=O)c(C(=O)c3ccc(F)cc3)cn(CC(=O)NCc3ccccc3)c2n1	n	n	n	x	n	x
Cc1ccc(C(=O)N/C(=C\c2ccc(F)cc2)C(=O)NCCCn2ccnc2)cc1	n	n	n	n	79µM	x
O=C(Cc1ccc(NC(=O)C2CCN(C(=O)C3CCCCC3)CC2)cc1)Nc1cccc(C(=O)N2CCCCC2)c1	n	x	n	x	x	x
Cc1ccc(-c2n[nH]c(=S)nc2-c2ccc(C)cc2)cc1	u	u	n	n	n	x
COc1ccc(N2CSC3=C(C#N)C(c4cc(OC)ccc4OC)CC(=O)N3C2)c(OC)c1 (stereo unspecified)	22µM	2.2µM	16µM	3.2µM	45µM	n
SMILES	JMJD2A Tudor	G9a inh	HP1b binding inh	Sfp PPTase inh	BAZ2B inh	L3MBTL1 inh
Clc1ccc(C2=NNC(=NCC3CCCO3)SC2)cc1 (stereo unspecified)	n	u	n	n	u	n
O=C(Cn1nnc(-c2ccccc2)n1)Nc1cccc(S(=O)(=O)N2CCOCC2)c1	n	n	n	x	n	n
COc1cc(/C=C(\C#N)c2nc3c(s2)CCCC3)ccc1O	x	u	x	n	56.2µM	x
O=C(COc1ccccc1[N+](=O)[O-])N1CCCc2ccccc21	n	71µM	n	n	n	x
O=C1C(=O)N(Cc2cccnc2)C(c2ccccn2)/C1=C(/O)c1ccc(F)cc1 (stereo unspecified)	u	u	n	89µM	u	n
C[C@]12CCC[C@H](O1)c1c(cc3c(c1O)C(=O)c1c(O)cc(O)cc1C3=O)O2	35µM	x	u	x	x	x
CC(C)NC(=O)N1CCC2(CC1)CCN(C(=O)c1ccncc1)CC2	x	n[12.7 µM]	x	n	x	x
COc1ccc(/C=C/C(=O)c2cc(Cl)ccc2O)c(OC)c1	u	x	u	u	25.1µM	u
COc1cc(/C=N/N2CCN(Cc3ccccc3)CC2)cc(OC)c1OC(C)=O	u	50µM	n	n	u	x
COc1ccccc1C(=O)NCCSCc1c(F)cccc1Cl	n	71µM	n	n	n	n
N#Cc1c(/N=C/c2ccc(-c3ccc(C(=O)O)c(Cl)c3)o2)sc2c1CCCC2	u	n[12.7 µM]	u	x	u	n
O=C(c1cc(N2C(=O)C3C4CCC(C4)C3C2=O)ccc1Cl)N1CCN(c2ccc(F)cc2)CC1 (stereo unspecified)	n	u	n	n	n	n
CC(=O)C(Sc1ccc2nnc(-c3ccc(F)cc3)n2n1)C(C)=O	u	18µM	n	n	u	n
COCc1cc(C)nc(OCC(=O)N/N=C/c2ccc(C)o2)c1C#N	n	45µM	n	4µM	n	x
OC1(c2ccc(OC(F)F)cc2)CSC(=Nc2cccnc2)N1C1CC1 (stereo unspecified)	u	u	n	n	u	n
CC1=C(C(=O)OCc2ccccc2)C(c2ccc3ccccc3c2)NC(=O)N1CCCCCC(=O)O (stereo unspecified)	n	u	n	n	u	n
CCN(CC(F)(F)C(F)F)S(=O)(=O)c1ccc(NC(=O)OC)cc1	20µM	n	u	n	n	n
COc1ccc(N/N=C(\C#N)C(=N)SCc2ccccc2)cc1	n	28.2µM	n	n	u	x
CC(C)CC1CC(C)(c2csc(NNC(=O)c3ccccc3)n2)OC1=O (stereo unspecified)	n	45µM	n	n	n	x
COc1ccc(/C=C/C(=O)c2ccc(OC)cc2OC)cc1	n	n[12.7 µM]	n	n	n	n
CCn1nc(-c2ccccc2)c(-c2ccccc2)c(C(=O)OCCOC)c1=O	n	n	n	x	n	x
CCCCCC#CC[C@@H](O)/C=C/C=C/C=C\[C@@H](O)CCCC(=O)O	x	x	x	n	x	x
O=C(NCc1ccccc1)c1ccc(CSc2nc3cccnc3n2Cc2ccccc2F)cc1	5.62µM	3.55µM	u	x	22.4µM	x
C=CCNC(=S)NNc1nc2c(c(=O)[nH]1)C1(CCCCC1)Cc1ccccc1-2	u	14.1µM	u	u	u	n
CCOc1cccc2sc(N(CCCN(C)C)C(=O)c3ccc(S(=O)(=O)N(C)c4ccccc4)cc3)nc12	u	56µM	n	u	u	x
CCCCCCC1CC(CCc2nc(=S)[nH][nH]2)C(=O)O1 (stereo unspecified)	31.6µM	1.58µM	n	n	n	n
